Laboratory results as given in ChEMBL document CHEMBL1157539, “Thousands of chemical starting points for antimalarial lead identification” (Nature, 2010).

tested on: Plasmodium falciparum; assay: GSK_TCMDC: Inhibition of Plasmodium falciparum 3D7 in whole red blood cells, using parasite LDH activity as an index of growth. Test compounds present at 2uM; format: functional

Point of comparison: `COC(=O)/C=C/c1ccc(CCC(C)NCC(O)c2cccc(Cl)c2)cc1` (stereo not given), Inhibition 94%. Against it:
- Cc1cccc(OCC(=O)Nc2cccc(NC(=O)COc3cccc(C)c3)n2)c1 — higher, 98%
- CCn1c(Cc2ccccc2)nnc1Sc1ccc([N+](=O)[O-])c(C#N)c1 — lower, 93%
- CCOC(=O)CN1Cc2cc(NCc3ccc4ccc5nc(C)[nH]c(=O)c5c4c3)ccc2C1=O — lower, 84%
- COc1ccc(-c2cc3ncn(CC(=O)N4CCN(c5cccc(OC)c5)CC4)c(=O)c3s2)cc1 — lower, 84%
- CN(C)CCNCc1ccc(-c2ccc(-c3nc4ccccc4[nH]3)s2)cc1.O=C(O)C(F)(F)F — higher, 100%
- COc1ccc(-c2nc(NC(=O)Cc3cccc(OC)c3)sc2C)cc1 — higher, 100%
- O=C(O)C(F)(F)F.OCCN1CCN(Cc2ccc(-c3cccc(-c4nc5cc(C(F)(F)F)ccc5[nH]4)c3)cc2)CC1 — higher, 99%
- OC(CNc1ccnc(Nc2cccc(OCCCN3CCOCC3)c2)n1)c1ccccc1 (stereo not given) — higher, 97%
- COc1cc2c(cc1C(F)(F)F)N(C(=O)Nc1cc(F)cc(-c3cncnc3)c1)CC2 — higher, 97%
- Cc1cc(Nc2ccccc2)nc(Nc2ccccc2C)n1.Cl — lower, 85%
- Br.CCCOC(=O)c1ccc(OCCCON2C(=N)N=C(N)NC2(C)C)cc1 — higher, 95%
- Cc1cccnc1Nc1nc(-c2ccccn2)cs1 — higher, 96%
- CCCCCCC(C)c1cc(O)c2c(c1)OC(C)(C)C=C2c1ccncc1 (stereo not given) — higher, 98%
- COc1cccc(Nc2nc(Nc3cccc(C#N)c3)cc(-c3ccncc3)n2)c1 — higher, 100%
